This assay in a line: binders of probe aFSTL3 on microarray, primary screen, stem cell growth factor project, biochemical, small-molecule microarray, fluorescence 635/667 (AID 1064).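 Also: measures binding of the biotinylated anti-FSTL3 antibody to printed compounds.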 Conditions: higher = more signal.
With `O=C1O[C@H](c2ccccc2)[C@H](c2ccccc2)N2[C@H]1[C@@H](C(=O)Nc1nc3ccccc3s1)[C@]1(C(=O)Nc3ccc(C#CCCO)cc31)[C@H]2c1ccc(OCCO)cc1`, the composite z-score is -0.379. Consider `O=C1OCCC/C=C\[C@H]2OC34C=CCN(Cc5ccccc5)C(=O)[C@H]3N(CCCCCCO)C(=O)[C@@H]4C12` (stereo not given in full), for which the composite z-score worked out at 1.26. In turn, `C=CC[C@]1(C(=O)N2CCCCC2)N=C(c2ccc(OCCCO)cc2)O[C@H]1c1ccccc1` registered a composite z-score of 1.08. With `COc1ccc(C(=O)O[C@H]2CC[C@]3(C)C4=C(CCC3C2(C)C)[C@]2(C)CC[C@H]([C@H](C)CCCC(C)C)[C@@]2(C)CC4)cc1` (stereo not given in full), the composite z-score was -0.581. Next, `C[C@]1(C(=O)NC2CC2)c2ccccc2C(=O)N(Cc2cc(C(F)(F)F)cc(C(F)(F)F)c2)[C@H]1c1ccc(CO)cc1`: 0.098; `NCCCCCNC(=O)[C@@H]1C[C@@H]2C(=O)NCC(=O)N2[C@@H]1c1ccc(O)cc1`: -0.293.

`[N-]=[N+]=Nc1ccccc1C[C@@]1(C(=O)NCCN2CCOCC2)N=C(c2ccc(OCCCO)cc2)O[C@@H]1c1ccccc1` came in with a composite z-score of 0.234. `Cc1ccc(S[C@]2(C(=O)NC3CC3)CC(=O)N(C3Cc4ccccc4C3)[C@@H]2c2ccc(CO)cc2)cc1` displayed a composite z-score of 0.631. Take `C=C(/C(=C/C[C@@H](OC(C)=O)c1ccc(OCCO)cc1)c1cnc2ccccc2c1)C(C)C`: the composite z-score is -0.0854.

`CC1(C)[C@@H]2CC(C(O)C3C=CC4C(=O)N(c5ccccc5)C(=O)C4N3Nc3ccccc3)=C[C@H]1C2` (stereo not given in full) had a composite z-score of 0.11. Molecule `COC(=O)[C@@]1(Cc2ccc(F)cc2)[C@H]2c3cc(C(=O)N4CCCC4)n(Cc4cc(C)n(C)n4)c3C[C@H]2CN1C(=O)c1ccccc1` displayed a composite z-score of 1.08. Next, `CC1CC/C=C\[C@H]2OC34C=CCN(c5ccc(Cl)cc5)C(=O)[C@H]3N(CCO)C(=O)[C@]4(C)C2C(=O)O1` (stereo not given in full): 0.359. In turn, `O=C1O[C@H](c2ccccc2)[C@H](c2ccccc2)N2[C@H]1[C@@H](C(=O)O)[C@]1(C(=O)Nc3ccc(C#CCCO)cc31)[C@H]2c1ccc(O)cc1` showed a composite z-score of 1.32. Next, `COc1cc2c(cc1O)C=[N+](Cc1cccc(OC(F)(F)F)c1)CC2`: -0.193; `COC(=O)c1c(CC[C@@H](CO)NC(=O)N[C@H](Cn2cc(Cc3ccccc3)nn2)C(C)C)oc(C(C)=O)c1C(=O)OC`: -0.234; `O=C1O[C@H](c2ccccc2)[C@H](c2ccccc2)N2[C@H]1[C@@H](C(=O)N1CCN(c3ncccn3)CC1)[C@]1(C(=O)Nc3ccc(C#CC4=CCCCC4)cc31)[C@H]2c1ccc(O)cc1`: -0.001. Next, `CN(C)CCCNC(=O)[C@@]1(c2ccc([N+](=O)[O-])cc2)CC(=O)N(C2CCCCC2)[C@@H]1c1ccc(CO)cc1`: 0.4; `COc1ccc(C#Cc2ccc3c(c2)[C@]2(C(=O)N3)[C@H](c3ccccc3OCCO)N3[C@H](c4ccccc4)[C@H](c4ccccc4)OC(=O)[C@H]3[C@@H]2C(=O)O)cc1`: -0.377; `COc1ccc([C@H]2OC[C@@H]3CC4(CC=CC4)C(=O)N32)cc1`: 0.0596. Next, `COc1ccc(C(O)C2C=CC3C(=O)NC(=O)C3N2Nc2ccccn2)c2ccccc12` (stereo not given): -0.37; `Cc1ccc(S[C@]2(C(=O)NC(C)C)CC(=O)N(Cc3ccccc3Cl)[C@@H]2c2ccc(CO)cc2I)cc1`: 0.319. On to `C=CCOC(=O)[C@@H]1[C@H]2C(=O)O[C@H](c3ccccc3)[C@H](c3ccccc3)N2[C@H](c2ccc(OCCOC(=O)[C@@H]3C[C@@H]4C(=O)N5CCC[C@H]5C(=O)N4[C@@H]3c3ccc(O)cc3)cc2)[C@@]12C(=O)Nc1ccc(I)cc12`, for which the composite z-score is -0.354. Turning to `CCN(CC)c1ccc(N2CC=CC34O[C@@H]5/C=C\CCCOC(=O)C5[C@H]3C(=O)N(CCO)[C@@H]4C2=O)cc1` (stereo not given in full), the composite z-score came out at 0.244. As for `C=CCNC(=O)[C@@H]1[C@H]2C(=O)O[C@H](c3ccccc3)[C@H](c3ccccc3)N2[C@H](c2ccc(OCCO)cc2)[C@@]12C(=O)Nc1ccc(C#CCCO)cc12`, the composite z-score amounted to 0.604.

Take `COC(=O)C(CC#Cc1ccc2c(c1)[C@]1(C(=O)N2)[C@H](c2ccc(O)cc2)N2[C@H](c3ccccc3)[C@H](c3ccccc3)OC(=O)[C@H]2[C@@H]1C(=O)Nc1nc2ccccc2s1)C(=O)OC`: the composite z-score is -0.386. In the case of `CCOC(=O)C[C@H]1[C@H](OC(=O)c2cc3ccccc3oc2=O)[C@@H](NC(=O)C2CCCCC2)c2cc(OCCCO)ccc2N1C(=O)c1ccccc1` it was -0.565; in that of `C=CC[C@@]1(C(N)=O)N=C(c2ccc(OCCCO)cc2)O[C@@H]1c1ccccc1CN=[N+]=[N-]`, 0.626. In the case of `COc1ccc([Si](C)(C)[C@H]2[C@H](CCO)O[C@@]3(C(=O)N(C)c4c(Br)cc(C)cc43)[C@@H]2C)cc1` it was 0.107; in that of `C[C@@]1([C@@H](NC(=O)c2ccccc2)c2ccc(-c3ccccc3)cc2)C[C@H]1C1CCCCC1`, 0.742; in that of `O=C1NC(=O)C2C1C=CC(C(O)C(c1ccccc1)c1ccccc1)N2Nc1ccc(Cl)cc1Cl` (stereo not given), 0.246.

For `COCCOC(=O)N1C(=O)[C@@]2(c3cc(C#Cc4ccc(OC)cc4)ccc31)[C@H](C(N)=O)[C@H]1C(=O)O[C@H](c3ccccc3)[C@H](c3ccccc3)N1[C@@H]2c1ccccc1OCCO`, the composite z-score worked out at 0.214.

In the case of `C#CCN(Cc1ccccc1Br)C(/C=C/c1ccccc1)CO` (stereo not given), the composite z-score was found to be 0.389.

For `CCCN1C(=O)[C@]2(CCS(=O)(=O)c3ccccc3)N=C(c3ccc(OCCCO)cc3)O[C@@H]2c2ccccc21`, the composite z-score worked out at 0.375. Next, `COCCOC(=O)N1C(=O)[C@@]2(c3cc(C#CCCO)ccc31)[C@H](C(=O)Nc1nc3ccccc3s1)[C@H]1C(=O)O[C@H](c3ccccc3)[C@H](c3ccccc3)N1[C@@H]2c1ccc(OCCO)cc1`: -0.221; `CCCCC(=C=CC[C@@H](O)c1ccccc1OCCO)CCO`: -0.347.

The values are drawn from PubChem BioAssay.
